Consider two compounds from PubChem BioAssay (NCATS).

Results filed as inconclusive are left out. The list shows a part of the results. The source made the active and inactive calls. The call rests on the fitted dose curve; in most records, active means well fitted curve in the direction sought with a large enough effect; inconclusive means small, poorly fitted or top-dose-only effect, or another doubt; inactive means no such curve, though single readings can be large; an effect the other way counts as inactive or inconclusive.

Assay [1] has as its target Tyrosyl-DNA phosphodiesterase 1 (Homo sapiens) (UniProt Q9NUW8). Kind of assay: Confirmation Assay for Inhibitors of Tyrosyl-DNA Phosphodiesterase (TDP1) (AID 489007). Further: potency means the concentration at half of the fitted maximal effect; nearly all actives have a fitted effect of over 40% in size. Particulars: recombinant human TDP1 enzymatic activity, dose-response. A digest of the protocol:
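AlphaScreen assay of tyrosine-FITC cleavage from a biotinylated DNA substrate (15 nM) by E. coli-expressed human Tdp1 (1 nM). Sequence: compound preincubation 15 min, reaction 5 min, bead detection 10 min, all at room temperature. No-enzyme wells give maximum signal.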

The target of assay [2] is DNA repair nuclease/redox regulator APEX1 (Homo sapiens) (UniProt P27695). Description: qHTS FP-Based Assay for Inhibitors of the Human Apurinic/apyrimidinic Endonuclease 1 (APE1) (AID 2573). Particulars: APE1 binding to TAMRA-labelled double-stranded DNA, fluorescence polarization displacement; series mostly up to 28.5 µM. From the text:
The apurinic/apyrimidinic endonuclease APE1 is the primary mammalian enzyme responsible for the removal of abasic (or AP) sites in DNA and functions centrally in the base excision DNA repair (BER) pathway. […] Thus, targeting APE1 could improve the efficacy of current treatment paradigms by promoting selective sensitization or protection of diseased and normal cells, respectively.
In order to gain insight into the mode of action of confirmed APE1 inhibitors, we implemented a miniaturized fluorescence polarization assay designed to report on compounds which competitively displace ds-DNA substrate. The fluorescence polarization assay has been implemented in 384- and 1536-well format for binding of TAMRA-labeled double-stranded DNA probe not containing a quencher. The binding of protein to DNA is inhibited by ATA, a general inhibitor of APE1 activity.
See also related primary fluorogenic assay (AID 2517). […]
Three uL of enzyme were dispensed to 1536-well Greiner black solid bottom plates. […] The plates were immediately transferred into ViewLux High-throughput CCD imager (Perkin-Elmer) in order to measure the reaction progress in kinetic mode (three reads every 60 seconds) using 525 nm excitation and 598 nm emission fluorescence protocol. The fluorescence intensity difference between the third and the first time points was used to compute reaction progress.
For orientation: In qHTS, concentration-response curves come from the screen itself.

In assay [3] the target is Lethal(3)malignant brain tumor-like protein 1 (Homo sapiens) (UniProt Q9Y468). Kind of assay: qHTS Assay for the Inhibitors of L3MBTL1: Hit Validation (AID 540279). Further: potency means the concentration at half of the fitted maximal effect; nearly all actives have a fitted effect of over 70% in size. Particulars: L3MBTL1 methyl-lysine binding inhibition, biochemical qHTS. An excerpt: The histone code is comprised of many post-translational modifications that occur mainly in histone tail peptides. The identity and location of these marks are read by a variety of histone binding proteins that are emerging as important regulators of cellular differentiation and development and are increasingly being implicated in numerous disease states. Small molecule probes that disrupt the interaction between histone binding proteins and chromatin would enable a systematic chemical biology study of proteins that read the histone code and could potentially reveal new targets for drug discovery. However, no such small molecules are known. This dearth of quality molecular probes can largely be attributed to the novelty of the target class and the lack of screening assays. This proposal details the development of the first high-throughput screening assay for the discovery of inhibitors of methyl-lysine binding proteins and how it can be used to initiate a full-scale discovery effort for antagonists of histone binding proteins. […]
Lethal(3)malignant brain tumor-like protein 1 (Homo sapiens), sequence (Q9Y468 whole entry, looked up): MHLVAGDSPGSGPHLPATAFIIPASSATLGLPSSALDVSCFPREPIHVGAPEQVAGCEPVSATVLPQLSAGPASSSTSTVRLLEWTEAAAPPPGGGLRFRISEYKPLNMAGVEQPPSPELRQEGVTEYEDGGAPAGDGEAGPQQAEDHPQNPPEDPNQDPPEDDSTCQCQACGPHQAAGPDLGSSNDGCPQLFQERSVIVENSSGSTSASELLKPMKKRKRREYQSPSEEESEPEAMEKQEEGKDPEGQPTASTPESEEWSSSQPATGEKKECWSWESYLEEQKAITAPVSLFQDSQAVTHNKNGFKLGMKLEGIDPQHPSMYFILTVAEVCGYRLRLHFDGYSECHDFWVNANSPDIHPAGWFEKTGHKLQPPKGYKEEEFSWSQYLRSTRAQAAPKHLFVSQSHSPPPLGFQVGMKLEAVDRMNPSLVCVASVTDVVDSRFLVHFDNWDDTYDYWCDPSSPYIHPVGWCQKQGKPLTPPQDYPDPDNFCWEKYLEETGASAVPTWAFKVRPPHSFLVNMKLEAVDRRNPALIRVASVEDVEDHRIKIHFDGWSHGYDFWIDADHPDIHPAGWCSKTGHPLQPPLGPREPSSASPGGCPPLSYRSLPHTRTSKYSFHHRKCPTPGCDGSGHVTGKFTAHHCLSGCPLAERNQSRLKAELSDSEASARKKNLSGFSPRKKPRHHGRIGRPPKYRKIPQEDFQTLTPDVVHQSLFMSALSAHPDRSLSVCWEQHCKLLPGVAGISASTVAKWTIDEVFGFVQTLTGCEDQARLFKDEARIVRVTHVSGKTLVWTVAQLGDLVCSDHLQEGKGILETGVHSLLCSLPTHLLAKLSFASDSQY
To each well, 2 uL of L3MBTL1 protein (final 50 nM) and 1 uL biotinylated histone peptide monomethylated at Lys9 [b-AHA-H3(1-15)K9me1] […] Microplates were then be read on an EnVision multilabel plate reader using the 1,536 plate HTS AlphaScreen aperture (excitation time 80 ms, measurement time 240 ms).

Assay [4] addresses DNA polymerase iota (Homo sapiens) (UniProt Q9UNA4). Kind of assay: qHTS for Inhibitors of Polymerase Iota: Confirmatory Assay for Cherry-picked Compounds (AID 720496). Further: potency means the concentration at half of the fitted maximal effect. Particulars: Pol iota primer extension, TAMRA/BHQ fluorescence. An excerpt: DNA polymerases, such as polymerase iota (Pol iota), are involved in DNA repair. Pol iota specifically plays an important role in translesion synthesis, where the normal high-fidelity DNA polymerases cannot proceed and DNA synthesis stalls. […] Thus, while Pol eta and most likely Pol iota's normal functions are to protect humans against the deleterious consequences of DNA damage, under certain conditions they can have deleterious effects on human health. As a consequence, small molecule inhibitors of Pol iota (identified from a high throughput replication assay) have potential therapeutic applications. A 1536-well format, fluorescence based, high-throughput screen (AID 588590) is developed in collaboration with the National Institute of Child Health & Human Development (NICHD) to screen for inhibitors of the […]. This screen is used to validate the activity of the selected compounds from the primary assay against the […]. Inhibition is the desired outcome for this assay. […]
Three microliters of reagents (buffer in column 3 and 4 as negative control while 10 nM Pol iota in columns 1, 2, and 5-48) were dispensed into a 1536-well black solid-bottom plate. […] The assay plates were initially read after 0 min and again after 10 min of kinetic reaction using the PerkinElmer Viewlux reader equipped with 525 nm excitation and 598 nm emission filters.

Assay [5] addresses DNA polymerase eta (Homo sapiens) (UniProt Q9Y253). Kind of assay: qHTS for Inhibitors of Polymerase Eta: Confirmatory Assay for Cherry-picked Compounds (AID 720502). Further: potency means the concentration at half of the fitted maximal effect. Particulars: Pol eta primer extension, TAMRA/BHQ fluorescence, 10 min. From the text: The Y-family of DNA polymerases, such as the Polymerase Eta (Pol eta), are specifically involved in DNA repair. Pol eta copies undamaged DNA with a lower fidelity than other DNA-directed polymerases. However, it accurately replicates UV-damaged DNA. When thymine dimers are present, this polymerase inserts the complementary nucleotides in the newly synthesized DNA, thereby bypassing the lesion and suppressing the mutagenic effect of UV-induced DNA damage. […] Thus, while Pol eta's (and most likely iota's) normal function is to protect humans against the deleterious consequences of DNA damage, under certain conditions they can have deleterious effects on human health. […] A 1536-well format, fluorescence based, high-throughput screen (AID 588591) is developed in collaboration with the National Institute of Child Health & Human Development (NICHD) to screen for inhibitors of the Pol eta enzyme. […]
Three microliters of reagents (buffer in column 3 and 4 as negative control while 10 nM Pol eta in columns 1, 2, and 5-48) were dispensed into a 1536-well black solid-bottom plate. […] The assay plates were initially read after 0 min and again after 10 min of kinetic reaction using the PerkinElmer Viewlux reader equipped with 525 nm excitation and 598 nm emission filters.

Tyrosyl-DNA phosphodiesterase 1 (Homo sapiens), sequence (Q9NUW8 whole entry, looked up): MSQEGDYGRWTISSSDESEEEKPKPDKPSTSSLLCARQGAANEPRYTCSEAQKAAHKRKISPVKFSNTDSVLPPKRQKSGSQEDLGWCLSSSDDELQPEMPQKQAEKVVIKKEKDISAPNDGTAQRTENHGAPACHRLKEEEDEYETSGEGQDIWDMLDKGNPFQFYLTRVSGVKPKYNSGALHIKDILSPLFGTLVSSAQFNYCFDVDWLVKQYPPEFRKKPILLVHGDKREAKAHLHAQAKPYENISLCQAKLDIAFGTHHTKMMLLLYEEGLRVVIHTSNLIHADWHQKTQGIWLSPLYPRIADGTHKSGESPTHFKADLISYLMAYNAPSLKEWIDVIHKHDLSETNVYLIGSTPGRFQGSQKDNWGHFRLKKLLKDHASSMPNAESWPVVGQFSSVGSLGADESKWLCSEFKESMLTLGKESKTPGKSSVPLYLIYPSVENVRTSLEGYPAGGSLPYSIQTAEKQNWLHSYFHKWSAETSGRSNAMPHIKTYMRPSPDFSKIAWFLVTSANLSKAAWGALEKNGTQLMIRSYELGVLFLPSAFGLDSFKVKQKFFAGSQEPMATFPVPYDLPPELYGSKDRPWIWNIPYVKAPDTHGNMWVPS
DNA polymerase eta (Homo sapiens), sequence (Q9Y253 whole entry, looked up): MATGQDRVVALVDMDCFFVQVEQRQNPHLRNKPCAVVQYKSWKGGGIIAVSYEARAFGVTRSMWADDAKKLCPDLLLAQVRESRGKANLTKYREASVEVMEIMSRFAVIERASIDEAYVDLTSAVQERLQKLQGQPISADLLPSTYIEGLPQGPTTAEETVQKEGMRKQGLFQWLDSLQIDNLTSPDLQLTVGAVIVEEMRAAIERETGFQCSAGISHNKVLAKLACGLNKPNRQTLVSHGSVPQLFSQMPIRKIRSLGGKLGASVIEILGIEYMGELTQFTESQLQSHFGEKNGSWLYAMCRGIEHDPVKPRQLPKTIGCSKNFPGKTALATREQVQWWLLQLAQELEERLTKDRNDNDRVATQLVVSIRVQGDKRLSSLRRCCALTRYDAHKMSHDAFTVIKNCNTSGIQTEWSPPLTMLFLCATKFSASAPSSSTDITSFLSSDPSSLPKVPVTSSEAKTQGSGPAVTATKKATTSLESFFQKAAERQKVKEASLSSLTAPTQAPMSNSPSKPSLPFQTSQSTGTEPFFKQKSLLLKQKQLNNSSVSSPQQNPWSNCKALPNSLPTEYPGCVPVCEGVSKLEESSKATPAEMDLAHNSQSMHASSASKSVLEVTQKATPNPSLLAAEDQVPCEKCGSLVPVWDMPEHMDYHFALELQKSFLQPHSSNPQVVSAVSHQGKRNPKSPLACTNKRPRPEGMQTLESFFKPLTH
DNA polymerase iota (Homo sapiens), sequence (Q9UNA4 whole entry, looked up): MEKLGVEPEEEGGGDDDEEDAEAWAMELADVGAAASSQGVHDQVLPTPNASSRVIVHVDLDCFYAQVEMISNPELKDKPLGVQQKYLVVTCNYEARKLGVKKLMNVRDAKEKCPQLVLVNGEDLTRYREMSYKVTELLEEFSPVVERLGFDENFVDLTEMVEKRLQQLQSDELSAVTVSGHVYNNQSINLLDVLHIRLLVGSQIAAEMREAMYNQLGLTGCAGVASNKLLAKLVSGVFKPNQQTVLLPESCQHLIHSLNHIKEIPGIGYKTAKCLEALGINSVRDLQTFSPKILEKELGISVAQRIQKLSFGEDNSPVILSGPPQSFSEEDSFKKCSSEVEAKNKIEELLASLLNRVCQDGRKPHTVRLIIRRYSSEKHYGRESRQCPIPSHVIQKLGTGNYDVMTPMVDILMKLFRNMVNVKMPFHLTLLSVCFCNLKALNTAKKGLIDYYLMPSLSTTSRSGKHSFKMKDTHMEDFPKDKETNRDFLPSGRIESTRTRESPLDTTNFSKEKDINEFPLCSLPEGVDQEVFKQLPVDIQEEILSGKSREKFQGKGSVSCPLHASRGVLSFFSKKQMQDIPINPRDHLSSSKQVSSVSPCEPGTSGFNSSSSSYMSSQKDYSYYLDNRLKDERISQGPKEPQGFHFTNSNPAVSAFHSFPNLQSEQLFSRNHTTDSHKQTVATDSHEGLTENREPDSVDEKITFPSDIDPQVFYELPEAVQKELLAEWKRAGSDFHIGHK
DNA repair nuclease/redox regulator APEX1 (Homo sapiens), sequence (P27695 whole entry, looked up): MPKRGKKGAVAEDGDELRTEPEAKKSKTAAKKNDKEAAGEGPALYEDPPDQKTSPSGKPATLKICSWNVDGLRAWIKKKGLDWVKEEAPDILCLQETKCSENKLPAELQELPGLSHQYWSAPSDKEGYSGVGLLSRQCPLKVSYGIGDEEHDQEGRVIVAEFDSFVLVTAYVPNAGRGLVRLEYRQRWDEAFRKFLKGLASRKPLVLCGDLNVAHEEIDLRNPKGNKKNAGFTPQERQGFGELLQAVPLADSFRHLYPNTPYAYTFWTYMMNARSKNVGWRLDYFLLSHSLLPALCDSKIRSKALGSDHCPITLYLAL

With `O=C(O)c1cc[c]([Sb](=[O])([OH])[OH])cc1[N+](=O)[O-]`, the Potency in assay [1] is 2 µM (active).

`Cc1c(C(=O)O)cccc1-n1c(C)cc(/C=C2\C(=O)NC(=O)N(c3ccc4c(c3)OCO4)C2=O)c1C`: in assay [2], the compound was called inactive. Moreover, the results for the Potency in assay [3], in assay [4] and in assay [5] were 1.68 µM (active), 15 µM (active) and 8.49 µM (active), respectively.
